Laboratory results published in PubChem BioAssay AID1903 (Southern Research Specialized Biocontainment Screening …, 2009).
About 1,200 (0.39%) of roughly 310,000 compounds were called active. How the calls were made is not given here. The list is a sample of the results. Results with a measured potency or affinity are listed apart.

Each compound was assayed against Large T antigen (Simian virus 40) (UniProt P03070) (assay: SV40 large T antigen inhibitors, biochemical (AID 1903)). Conditions: SV40 large T antigen ATPase/helicase inhibition assay; at 20 µM; hits give high values.
Chain of Large T antigen (Simian virus 40) (P03070 whole entry, looked up): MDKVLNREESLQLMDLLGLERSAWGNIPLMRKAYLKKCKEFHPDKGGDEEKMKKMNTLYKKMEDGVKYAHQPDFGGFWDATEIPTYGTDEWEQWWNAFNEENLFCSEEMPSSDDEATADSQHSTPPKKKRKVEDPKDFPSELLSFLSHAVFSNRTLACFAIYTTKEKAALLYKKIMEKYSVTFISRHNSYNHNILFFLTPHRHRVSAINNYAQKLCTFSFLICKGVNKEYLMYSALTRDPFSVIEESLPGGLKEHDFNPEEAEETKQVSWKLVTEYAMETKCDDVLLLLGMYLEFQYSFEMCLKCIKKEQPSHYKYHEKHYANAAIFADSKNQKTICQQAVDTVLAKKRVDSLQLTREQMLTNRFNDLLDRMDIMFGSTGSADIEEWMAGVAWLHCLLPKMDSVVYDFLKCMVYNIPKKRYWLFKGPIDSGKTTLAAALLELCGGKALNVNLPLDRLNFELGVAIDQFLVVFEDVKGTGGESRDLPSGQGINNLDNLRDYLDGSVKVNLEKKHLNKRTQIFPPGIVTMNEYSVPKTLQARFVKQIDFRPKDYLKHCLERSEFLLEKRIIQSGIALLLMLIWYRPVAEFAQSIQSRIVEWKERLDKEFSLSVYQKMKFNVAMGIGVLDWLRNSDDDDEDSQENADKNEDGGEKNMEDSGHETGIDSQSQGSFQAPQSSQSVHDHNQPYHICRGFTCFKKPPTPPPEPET

inhibition, inactive:
O=C(Nc1ccc(S(=O)(=O)Nc2ncccn2)cc1)c1cnc(Cl)c(Cl)c1 24.8%
Cc1ccn(CCC(=O)Nc2ccc(-c3ccno3)cc2)n1 10.3%
C=C(c1cccc2ccccc12)P(=O)(O)O 8.15%
CCOC(=O)c1c(NC(=O)COC(=O)c2nc(Cl)ccc2Cl)sc(C(=O)N(C)C)c1C 3.76%
Cc1ccc(NC(=O)c2ccc(COc3ccccc3)o2)nc1 -5.11%
Fc1ccc(Nc2nc(-c3cccnc3)cs2)cc1 6.02%
CCN(CC)c1ccc(Nc2nc(-c3cccnc3)cs2)cc1 20.5%
Cc1nc2ncccn2c1-c1csc(Nc2ccccc2)n1 16.1%
Cc1ccc(Nc2nc(-c3c(C)nc4ncccn34)cs2)cc1 17.2%
O=S(=O)(c1cccs1)N1CCC2(CC1)OCCN2S(=O)(=O)c1ccccc1 11.8%
CN(Cc1c(C(=O)N/N=C/c2ccccc2)nnn1-c1nonc1N)c1ccccc1 -1.98%
Cc1c(C(=O)N2CC(C)OC(C)C2)[nH]c2ccc(Br)cc12 (stereo not drawn) 0.93%
CCOC(=O)C(NCc1ccc(OC)cc1)(NC(C)=O)C(F)(F)F (stereo not drawn) 0.08%
O=C1NC(=O)/C(=C\c2ccccc2OCc2ccc([N+](=O)[O-])cc2)N1 16%
O=Cc1ccccc1OCCOc1ccc([N+](=O)[O-])cc1 26.7%
C=CCn1c(-c2cccc(Cl)c2)n[nH]c1=S 4.07%
CCCCCC(=O)NNC(=S)NC(C)=O 7.61%
Cc1ccc(S(=O)(=O)N2CCN(Cc3cc(C(C)C)ccc3O)CC2)cc1 -1.91%
CCOc1ccc(C(=O)CN2CCN(S(=O)(=O)c3ccc(F)cc3)CC2)cc1 6.42%
CC(C)(C)C(=O)CN1CCN(S(=O)(=O)c2ccc(F)cc2)CC1 1.15%
COc1cc(NC(=O)CN2CCN(S(=O)(=O)c3ccc(C(C)C)cc3)CC2)cc(OC)c1 4.71%
Cc1ccc(C)c(NC(=O)CN(C)C(=O)c2cc3c(s2)CCCCC3)c1 17%
C=CCNC(=O)COCc1cc(-c2ccc3c(c2)OCO3)on1 7.76%
CN(C)C(=O)CSc1nnc(-c2ccc(S(=O)(=O)N3CCCC3)cc2)n1C -1.24%
C/C(=N/OC(=O)CC(C)C)c1cc(-c2ccc(Cl)cc2)no1 4.31%
O=C(CCN1CCOCC1)N/N=C/c1cc([N+](=O)[O-])ccc1OC(F)F 5.27%
Cc1ccccc1-c1nnn(CC(=O)N2CCN(C(=O)c3ccco3)CC2)n1 14.3%
CCCOc1ccc(C(=O)Nn2c(C)nc3ccccc3c2=O)cc1 1.86%
Nc1ncc(Br)cc1N=Cc1ccccc1 9.46%
Nc1ncnc(N)c1N=Nc1ccccc1 8.05%
C=CCN(C(=O)c1ccccc1)c1ccc(OC)cc1 -2.78%
O=C(c1ccco1)N1CCN(C(=O)c2cc(-c3ccc(F)cc3)no2)CC1 8.37%
CC(C)CNC(=O)c1cc(-c2ccc3c(c2)OCO3)on1 4.96%
COc1ccc2c(c1)S(=O)(=O)c1ccccc1N2 1.87%
Cc1nc(SCC(=O)N2c3ccccc3Sc3ccccc32)n[nH]1 12.6%
O=C(CSc1nnc(-c2ccccc2)n1-c1ccccc1)N1c2ccccc2Sc2ccccc21 4.91%
O=C(O)CCc1ccc(S(=O)(=O)Nc2ccccc2C(=O)NCCc2ccccc2)cc1 6.21%
CCOC(=O)C(CN1CCCC1)c1ccccc1 (stereo not drawn) 6.65%
COc1cccc(/C=N/NC(=O)C(=O)N2CCCCCC2)c1O 28.6%
CCCc1cc(=O)[nH]c(N/N=C/C=C\c2ccccc2)n1 6.47%
Cc1cc(N/N=C/c2c[nH]c3ccccc23)c2ccccc2n1 5.53%
O=C(N/N=C/c1c[nH]c2ccccc12)c1cccc(O)c1 16%
O=C(N/N=C\c1c[nH]c2ccccc12)c1ccc(O)cc1 18%
Cc1cc(C)nc(N/N=C/c2c[nH]c3ccccc23)n1 33.8%
Cc1cc(C)c(COCc2cc(/C=N/O)c(C)cc2C)cc1/C=N/O -0.28%
C=CCN1C(=O)C(Cc2ccccc2)SC1=Nc1ccc(C(=O)O)cc1 (stereo not drawn) 25.5%
C/C(=N\NC(=O)c1ccc(N)cc1)C1CC1 9.62%
CCN1CCN(C(=O)Cn2ncc3c([nH]c4ccc(C)cc43)c2=O)CC1 9.03%
Cc1cccc(NC(=S)NCc2ccc3c(c2)cc(C)n3C)c1C 5.14%
Cc1cc(C)nc(SCc2cc(=O)c(OC(=O)c3ccc(Cl)c([N+](=O)[O-])c3)co2)n1 9.56%
Cc1ccnc(SCc2cc(=O)c(OC(=O)c3ccc(S(=O)(=O)N4CCCC4)cc3)co2)n1 48.9%
Cc1cc(C)nc(SCc2cc(=O)c(OC(=O)c3ccc(S(=O)(=O)N(C)C)cc3)co2)n1 22.4%
Cc1ccnc(SCc2cc(=O)c(OC(=O)c3ccc(S(=O)(=O)N(C)C)cc3)co2)n1 15.9%
Cc1ccc(NC(=O)CN(C)C(=O)C2COc3ccccc3O2)cc1 (stereo not drawn) 6.98%
Cc1ccc(S(=O)(=O)NC2=NCN(CC(=O)O)CN2)cc1 7.75%
CC(=O)n1cc([C@H]2C=C(C(=O)N3CCN(Cc4ccc5c(c4)OCO5)CC3)O[C@@H](OCCCCO)C2)c2ccccc21 21.8%
CCOc1ccc(CNS(=O)(=O)c2ccc3c(c2)CC(=O)N3C)cc1 11.9%
CCOc1ccc(Oc2nc(Nc3ccc(C)cc3)nc(N(C)C)n2)nn1 -0.33%
COc1ccc(-n2ncc3c(=O)n(CC(=O)Nc4ccc(S(=O)(=O)N5CCOCC5)cc4)cnc32)cc1 5.14%
COC(=O)C(N)Cc1ccc(O)c(O)c1 (stereo not drawn) 20.9%
COC(=O)[C@@H](N)Cc1ccc(O)c(O)c1 10%
COC(=O)c1ccc(NC(=O)COc2cccc3c2OC(C)(C)C3)cc1 -1.91%
CC(=O)Nc1sc(N/N=C\c2ccccc2Cl)nc1-c1cccs1 34.5%
CC(=O)Nc1sc(N/N=C\c2ccccc2F)nc1-c1cccs1 9.59%
CCOc1cc(/C=N\Nc2nc(-c3ccc(C)cc3)c(NC(C)=O)s2)ccc1O 26.6%
COc1cc(/C=N\Nc2nc(-c3ccc(C)cc3)c(NC(C)=O)s2)ccc1O 35.9%
CC(=O)Nc1sc(N/N=C\c2ccccc2)nc1-c1cccs1 21%
CC(=O)Nc1sc(N/N=C\c2cccc(Cl)c2)nc1-c1cccs1 18.8%
OCCN(CCO)c1ccc(C(c2ccc(Cl)cc2)c2ccc(N(CCO)CCO)cc2Cl)c(Cl)c1 2.12%
COC(=O)c1c(-c2ccccc2)noc1-c1ccccc1 8.1%
O=C(c1cccc(S(=O)(=O)N2CCOCC2)c1)N1CCCCCC1 0.39%
Cc1ccc(NC(=O)CN2CCc3cc4c(cc3C2C)OCCCO4)cc1 (stereo not drawn) 8.62%
CN1C(C(=O)Nc2ccc(OC(F)(F)F)cc2)=CC(c2ccco2)=NS1(=O)=O 8.59%
COC(=O)c1sc2cc([N+](=O)[O-])cc(SCC(C)C)c2c1N 10.4%
COc1cc(Cl)cc(C#N)c1OCC(=O)O -0.11%
CC(=O)/C(N=Nc1c(C)n(C)n(-c2ccccc2)c1=O)=C(\C)O 1.99%
CC1=CC(=Nc2c(C)n(C)n(-c3ccccc3)c2=O)C=C(C)C1=O 2.58%
Cc1[nH]c2ccccc2c1N=Nc1c(C)n(C)n(-c2ccccc2)c1=O 6.57%
Cc1c(N=NC2=C(O)CC(C)(C)CC2=O)c(=O)n(-c2ccccc2)n1C 4.32%
Cc1c(N=NC2=C(O)CCCC2=O)c(=O)n(-c2ccccc2)n1C -2.74%
Cc1c(N=Nc2ccc(O)cc2)c(=O)n(-c2ccccc2)n1C 28%
Cc1c(NCc2ccccc2O)c(=O)n(-c2ccccc2)n1C 29%
CCC(C)C1=CC(=Nc2c(C)n(C)n(-c3ccccc3)c2=O)C=C(C(C)CC)C1=O (stereo not drawn) 4.02%
CCNC(=O)c1c(NC(=O)C2COc3ccccc3O2)sc2c1CCCC2 (stereo not drawn) -3.17%
COc1ccc(/C=N/NC(=O)CNc2c(Br)cc(C)cc2Br)c(C(=O)O)c1OC -1.95%
Cc1nc(-c2nc(-c3c(C(=O)NNC(=O)Nc4cccc(Cl)c4)noc3C)cs2)cs1 8.51%
Cc1ccc(C(=O)OCC(=O)N2CC(C)CC(C)C2)cc1S(=O)(=O)N1CCOCC1 (stereo not drawn) -0.25%
COc1ccc(N(C(C)C(=O)Nc2ccc(S(=O)(=O)N3CCOCC3)cc2)S(C)(=O)=O)cc1 (stereo not drawn) 22.9%
Cc1ccc(S(=O)(=O)NNC(=O)Nc2ccc([N+](=O)[O-])cc2)c(C)c1 7.86%
NC(=O)COC(=O)CNC(=O)c1sc2ccccc2c1Cl 4.69%
c1ccc2cc(OCCOCCOc3ccc4ccccc4c3)ccc2c1 5.7%
CC1=NN(c2cccc(F)c2)C(=O)/C1=C/c1ccc(N(C)C)cc1 8.44%
CCN(CC)c1ccc(/C=C2/C(=O)ON=C2C)cc1 29.4%
